Data on 26 molecules can be found in PubChem BioAssay (NCI).

This is part of a sample that, as a whole, favours compounds with a hit. Of some 83,000 tested, about 20% had one in any assay.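 Treatment: one concentration, 48 hours, 96-well format. Scoring: percent growth, with anything below 10 considered active.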 A number with no mark means an inactive call. The source made the active and inactive calls.

The subject of the assay is MDA-MB-468 breast. Description: NCI-60 one-dose screen, 48 h (100 = growth as untreated, 0 = no growth, -100 = all killed). To be noted: 10 µM unless noted.
Turning to `Brc1cnc2ccccc2c1`, the growth was 113%.
Consider `C=Cc1cc[n+](CCCCCCCCCCCC)cc1`, for which the growth is 102%.
Regarding `CS(=O)(=O)c1nccc(-c2c(-c3cccc(OCc4ccc(F)cc4)c3)nc3sccn23)n1`, the growth is -63.6% (active).
For the molecule `COc1cc(-c2n/c(=C\c3c(O)[nH]c4ccccc34)cc3c2=Nc2ccccc2-3)cc(OC)c1OC`, the growth is 5.24% (active).
As for `Cc1nn(-c2ccccc2)c(Oc2ccc(Cl)cc2)c1/C=N\N=c1/sc2ccccc2n1C`, the growth was 81.8%.
As for `[2H]C1([2H])[C@H](C)O[C@H](C)C([2H])([2H])N1c1ccc(NC(=O)c2cccc(-c3ccc(OC(F)(F)F)cc3)c2C)cn1`, the growth is 41.9%.
As for `CCc1ccc(Cc2cnc(NC(=O)c3cc(C)oc3C)s2)cc1`, the growth was 9.5% (active).
Consider `CCN(CC)CC(O)c1cc(-c2ccc(Cl)cc2)nc2cc(Cl)ccc12` (stereo unspecified), for which the growth was -76.9% (active).
Consider `C#CC(C(C)C)N(CCO)CCCC` (stereo unspecified), for which the growth is 103%.
For the molecule `S=c1nc(-c2ccccc2)oc(=NC2CCCCC2)n1C1CCCCC1`, the growth was -42.1% (active).
To `O=C(N(c1ccccc1)c1ccccc1)n1ccc2nc(Cl)nc(Cl)c21` belongs -0.952% (active); to `COc1cccc(C2C(C#N)=C(N)Oc3cc(OCCCCCC[P+](c4ccccc4)(c4ccccc4)c4ccccc4)ccc32)c1` (stereo unspecified), -64.3% (active); to `CCO/C=N/C1=C(C#N)C(c2ccc(OC)cc2)c2sc3c(C)cccc3c2O1` (stereo unspecified), -13% (active).
Take `Fc1ccc(-c2ccnc3nc(-c4ccncc4)nn23)cc1`: the growth is 111%.
Take `O=CN1N=C(c2ccc(Nc3ccnc4cc(Cl)ccc34)cc2)CC1c1ccc(Cl)cc1` (stereo unspecified): the growth was -0.669% (active).
Consider `CCN1CCN(C(=O)[C@]23CC[C@@H](C)[C@H](C)[C@H]2C2=CC[C@@H]4[C@@]5(C)C/C(=C/c6cccc(OC)c6OC)C(=O)C(C)(C)[C@@H]5CC[C@@]4(C)[C@]2(C)CC3)CC1`, for which the growth is 16.4%.
The result for `CCc1ccc(CCCC(=O)O)cc1` reads 107%; that for `CC1(C)C2CCC1(C)C1(C2)OCCS1` (stereo unspecified), 89.8%.
Regarding `NC1=Nc2cc(OCCCN3Cc4ccccc4C3)c(OCC3CC3)cc2C12CCCC2`, the growth was 31.9%.
The result for `CCSC(SCC)c1ccc(Cl)cc1` reads 118%.
With `Cc1nc2sccn2c1-c1csc(Nc2ccccc2Cl)n1`, the growth was 19%.
Consider `Cc1ccc(C2CCCCC2)cc1Br`, for which the growth is 97%.
In the case of `Nc1ccc(-c2cc3c(Nc4ccc(Oc5cccc(C(F)(F)F)c5)c(Cl)c4)ncnc3s2)cc1`, the growth was -9.82% (active).
The result for `Cc1ccsc1C(NC(=O)c1ccccc1)c1cc(Cl)c2cccnc2c1O` (stereo unspecified) reads 4.52% (active); that for `COc1ccc2ccccc2c1/C=N/N1CCCCC1`, 113%; that for `CSc1nnc(C2=CC(=O)c3ccccc3C2=O)n1-c1ccccc1`, 82.6%.
